Laboratory results from PubChem BioAssay (NCATS).
Results filed as inconclusive are left out. The source made the active and inactive calls. Calls come from the whole dose curve; as a rule, active = well fitted cell-killing curve with a large enough effect; inconclusive = small, poorly fitted or top-dose-only effect, or effect the other way; inactive = no such curve, though single readings can be large or run the other way.

Assay: Quantitative highthroughput screen to assess conditional lethalithy of SEM cells grown in Human Plasma-Like Medium with dialyzed fetal bovine serum (HPLM+ds) (AID 1963882); note: nearly all actives have a fitted effect of over 35% in size
Conditions: SEM B-ALL cells in HPLM+ds, CellTiter-Glo viability, 48 h; series mostly up to 45.8 µM; viability: at the top concentration
Source text: Assay Provider: Jason Cantor Ph.D.
Department of Biochemistry
University of Wisconsin-Madison, Madison, WI, USA
Chemical screening studies have identified drug sensitivities across hundreds of cancer cell lines but most putative therapeutics fail to translate. Discovery and development of drug candidates in models that more accurately reflect nutrient levels in human blood is a major challenge. Here we performed high-throughput screens in conventional versus Human Plasma-Like Medium (HPLM) to identify compounds that were "missed" when screening using the artificial culture condition. Sets of conditional anticancer compounds spanned phases of clinical development and included non-oncology drugs were assessed. […] We also traced conditional phenotypes for several chemotherapeutics to availability of HPLM-specific metabolites and confirmed others for compounds whose reported targets are encoded by nonessential genes. Our findings establish generalizable strategies for exploiting conditional lethality in HPLM to reveal therapeutic candidates and mechanisms of action in cancer cells.
Described herein are the results of each viability screens against three cell lines: NOMO1 (an acute myeloid leukemia cell line); P12-Ichikawa (a T-cell acute lymphoblastic leukemia); and SEM (a B-cell ALL). Each assay was screened using 3 different cell culture media: homemade human plasma-Like medium with 10% dialyzed fetal bovine serum (HPLM+ds); RPMI1640 with 10% untreated FBS and 5mM glucose (RPMI+s); and RPMI1640 with 10% dialyzed fetal bovine serum and 5 mM glucose (RPMI+ds).
PROTOCOL TABLE (as described by Inglese J, Shamu CE and Guy RK. 2007)
SEQUENCE No. (e.g., 1, 2, 3, etc.); […] (e.g., Cells, Incubation, Reagent, etc.); VALUE and DESCRIPTION.
1; Cells; 5 uL; white, solid bottom 1536-well Greiner assay plate.
2; Compounds; 23 nL; Kalypsis pin tool (Wako USA) equipped with a 1536-well pin head to transfer to the assay plates.
3; Incubation; 48 hours; 37C incubation.
4; Reagent; 3 uL; CellTiter Glo (Promega).
5; Incubation; 5 min, room temperature
6; Detection; Luminescence, Viewlux PerkinElmer.
NOTES (numbers refer to Sequence numbers above)
1. Briefly, 5 ul of cell reagent was dispensed using a Multidrop Combi Dispenser. The NOMO1 and SEM cells were plated at 500 cells/well and the P12-Ichikawa line at 1000 cells/well.
2. After seeding the cells, 23 nL of MIPE 4.1 library compounds (in DMSO) were added to each plate using a Kalypsys 1536 Pintool dispenser. Bortezomib at final concentration of […] and DMSO were added to each plate as positive and negative controls respectively. For each screen, MIPE 4.1 compounds were added over an eleven-point concentration range […] in 3-fold dilutions.
3. Each plate was covered with a stainless steel gasketed lid to prevent evaporation and incubated for 48 hour at 37C, 95% relative humidity, and 5% CO2.
4-5. Three microliter CellTilter-GloTM luminescent substrate mix (Promega) reagent was added to the assay plate and incubated at room temperature for 5 min.
6. The luminescence signal was measured using a ViewLux (PerkinElmer) multiplate reader with a 2 second exposure time per plate. Data for each compound were normalized as percent viability such that measurements for DMSO and the empty well controls in each plate were defined as 100% and 0%, respectively.
Potency is the fitted concentration of half-maximal effect.

SMILES	viability	Potency
CCCCCCNC(=O)n1cc(F)c(=O)[nH]c1=O	81.8% (inactive)	–
CCS(=O)(=O)c1cccc(-c2cc(C(=O)NC3CCN(C)CC3)c(C)c3[nH]c4ncc(C)cc4c23)c1	–	0.469 µM (active)
Clc1ccc(COC(Cn2ccnc2)c2ccc(Cl)cc2Cl)c(Cl)c1 (stereo not given)	65.5% (inactive)	–
COc1ccc(C(C)=O)c(O)c1	99.2% (inactive)	–
O=C(CCCCCCC(=O)Nc1ccccc1)NO	–	3.72 µM (active)
COc1cc(C)c(Sc2cnc(NC(=O)c3ccc(CNC(C)C(C)C)cc3)s2)cc1C(=O)N1CCN(C(C)=O)CC1 (stereo not given)	–	7.43 µM (active)
CC(C)CC(=O)Nc1n[nH]c2c1CN(C(=O)C1CCN(C)CC1)C2(C)C	–	2.64 µM (active)
COc1c2occc2cc2ccc(=O)oc12	97.7% (inactive)	–
Cc1ccccc1-n1c(Cn2nc(-c3cccc(O)c3)c3c(N)ncnc32)nc2cccc(C)c2c1=O	78.6% (inactive)	–
Nc1nnc(-c2cccc(Cl)c2Cl)c(N)n1	88% (inactive)	–
O=C1CSC(=O)N1C(CCc1ccncc1)COc1ccc(-c2cccc([N+](=O)[O-])c2)cc1 (stereo not given)	73.1% (inactive)	–
N#Cc1c(O)c2c(-c3ccc(-c4ccccc4O)cc3)csc2[nH]c1=O	101% (inactive)	–
CO[C@@H]1[C@@H](OC(N)=O)[C@@H](O)[C@H](Oc2ccc3c(O)c(NC(=O)c4ccc(O)c(CC=C(C)C)c4)c(=O)oc3c2C)OC1(C)C	111% (inactive)	–
O=C(O)CCCCC(CCSCc1ccccc1)SCc1ccccc1 (stereo not given)	94.1% (inactive)	–
C=CC(=O)N1CCc2ccc(-n3c(=O)ccc4cnc5ccc(-c6cnn(C)c6)cc5c43)cc21	–	3.32 µM (active)
CC=C1NC(=O)[C@H]2CSSCCC=C[C@H](CC(=O)N[C@H](C(C)C)C(=O)N2)OC(=O)[C@H](C(C)C)NC1=O	–	0.0372 µM (active)
CCC(C)(C)c1ccc(CC(C)CN2C[C@@H](C)O[C@@H](C)C2)cc1 (stereo not given in full)	94.4% (inactive)	–
CC=CC1=C(C(=O)O)N2C(=O)[C@H](NC(=O)[C@H](N)c3ccc(O)cc3)[C@@H]2SC1	103% (inactive)	–
CN(C)c1nc(N(C)C)nc(N(C)C)n1	103% (inactive)	–
Cc1[nH]nc2ccc(-c3cncc(OC[C@@H](N)Cc4ccccc4)c3)cc12	–	1.18 µM (active)

SMILES	viability	Potency
Nc1ncn([C@H]2C[C@H](O)[C@@H](CO)O2)c(=O)n1	–	2.96 µM (active)
O=C(Nc1ccc(Oc2ccnc3[nH]ccc23)c(F)c1)c1cccn(-c2ccc(F)cc2)c1=O	–	8.33 µM (active)
NC(=O)c1cccc(N)c1	102% (inactive)	–
CCOC(=O)C(C)(C)Oc1ccc(Cl)cc1	93.6% (inactive)	–
O=C(O)CCC=CCC[C@@H]1[C@H](N2CCCCC2)[C@@H](O)C[C@@H]1OCc1ccc(-c2ccccc2)cc1	106% (inactive)	–
COc1cc2nccc(Oc3ccc(NC(=O)Nc4ccc(F)cc4F)c(F)c3)c2cc1OC	–	0.0105 µM (active)
CC(C)n1nc(-c2ccc3oc(N)nc3c2)c2c(N)ncnc21	–	0.0332 µM (active)
CC1(C)SCCN(S(=O)(=O)c2ccc(OCC#CCO)cc2)[C@@H]1C(=O)NO	94.9% (inactive)	–
COc1ncc(-c2ccc3c(Nc4cc(Oc5cc(F)cc(F)c5)cc(C(=O)O)c4)c(S(=O)(=O)NC4CC4)cnc3c2)c(OC)n1	93.2% (inactive)	–
C=C1C[C@@]2(O)O[C@@]3(C[C@H]2C(C)C)[C@H](C)CC[C@H]13	85.3% (inactive)	–
Nc1c2c(nc3ccccc13)CCCC2	92.2% (inactive)	–
NC(=O)c1nnn(Cc2cc(Cl)c(C(=O)c3ccc(Cl)cc3)c(Cl)c2)c1N	85.9% (inactive)	–
CC(C)NCC(O)COc1ccc(CCOCC2CC2)cc1 (stereo not given)	93.4% (inactive)	–
Oc1cc(-c2nc(-c3ccccc3)[nH]c2-c2ccncc2)ccc1Cl	88.5% (inactive)	–
COc1cc2nc(N3CCN(C(=O)C4COc5ccccc5O4)CC3)nc(N)c2cc1OC (stereo not given)	88.7% (inactive)	–
CCC[C@@H]1C[C@@H](C(=O)N[C@@H]([C@H]2O[C@H](SC)[C@H](O)[C@@H](O)[C@H]2O)[C@@H](C)O)N(C)C1	89.6% (inactive)	–
CC(=O)[C@]1(O)Cc2c(O)c3c(c(O)c2[C@@H](O[C@H]2C[C@H](N)[C@@H](O)[C@H](C)O2)C1)C(=O)c1ccccc1C3=O	–	1.05 µM (active)
OC(Cn1cncn1)(Cn1cncn1)c1ccc(F)cc1F	101% (inactive)	–
Cn1cc(-c2ccc3ncc(Cc4ccc5ncccc5c4)n3n2)cn1	–	8.33 µM (active)
Cc1cn(CCN2CCN(c3ccccc3-c3cc(C#N)cc(C(=O)NCCCN4CCCC4)c3)CC2)c2ccccc12	–	6.6 µM (active)
